Data published in PubChem BioAssay (Tox21).
Inconclusive results are not listed. Calls of active or inactive are those of the source. The call rests on the fitted dose curve; in most records, active means well fitted curve in the direction sought with a large enough effect in the repeat runs; inconclusive means weak or mixed curves; inactive means no such curve, though single readings can be large; an effect the other way counts as inactive or inconclusive.

How the values were obtained:
[1] = A CellTox Green Cytotoxicity Assay to monitor cytotoxicity in HepG2 cells - 0 hour (AID 1224882); further: nearly all actives have a fitted effect of over 35% in size
In short: (§1)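 First, HepG2 cells (600/well) mixed with reagent were plated; second, after 5 h at 37 C they received compounds via pintool; third, fluorescence was measured at 0 h through 40 h at 8 h intervals.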

[2] = A CellTox Green Cytotoxicity Assay to monitor cytotoxicity in HepG2 cells - 32 hour (AID 1224883); further: nearly all actives have a fitted effect of over 50% in size
In short: as §1

[3] = A CellTox Green Cytotoxicity Assay to monitor cytotoxicity in HEK293 cells - 8 hour (AID 1224884); further: nearly all actives have a fitted effect of over 35% in size
In short: (§2)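 Dead-cell fluorescence measured kinetically: asymmetric cyanine dye, HEK293, 600 cells/well, 5 h settle, 23 nL cpd/DMSO, 37 C, reads 0–40 h every 8 h.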

[4] = qHTS RealTime-Glo MT Cell Viability Assay in HepG2 cells - 16 hour (AID 1224885); further: nearly all actives have a fitted effect of over 50% in size
In short: (§3)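 Luminescence read-out: viable HepG2 cells reduce a prosubstrate to a NanoLuc substrate, giving a signal proportional to live cell number. Reads taken at 0, 8, 16, 24, 32 and 40 h of compound exposure at 37 C.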

[5] = qHTS RealTime-Glo MT Cell Viability Assay in HEK293 cells - 24 hour (AID 1224886); further: top concentration of the series differs between compounds; nearly all actives have a fitted effect of over 50% in size
In short: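 Nonlytic real-time viability readout: viable cells convert prosubstrate to NanoLuc substrate, giving luminescence proportional to live cell number. HEK293, 600 cells/well, compound added after 5 h, continuous culture at 37 C.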

[6] = qHTS RealTime-Glo MT Cell Viability Assay in HEK293 cells - 8 hour (AID 1224887); further: top concentration of the series differs between compounds; nearly all actives have a fitted effect of over 50% in size
In short: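 600 HEK293 cells per well, dispensed already mixed with RealTime-Glo MT reagents. Compound dosing came 5 h later. The same wells were read for luminescence at 0, 8, 16, 24, 32 and 40 h of exposure at 37 C.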

[7] = A CellTox Green Cytotoxicity Assay to monitor cytotoxicity in HEK293 cells - 16 hour (AID 1224888); further: nearly all actives have a fitted effect of over 35% in size
In short: as §2

[8] = qHTS RealTime-Glo MT Cell Viability Assay in HepG2 cells - 0 hour (AID 1224889); further: nearly all actives have a fitted effect of over 50% in size
In short: as §3

[9] = qHTS assay to identify small molecule antagonists of the estrogen receptor alpha (ER-alpha) signaling pathway using the BG1 cell line in the presence of 0.1 nM 17-beta-estradiol - cell viability counter screen (AID 1259241); further: nearly all actives have a fitted effect of over 40% in size
In short: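 CellTiter-Fluor read (30 min, 37C) on ER-alpha/ERE-luc VM7Luc4E2 cells; 22 hr compound treatment; agonist 0.1 nM E2 final; same-well multiplex.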

[10] = A CellTox Green Cytotoxicity Assay to monitor cytotoxicity in HepG2 cells - 8 hour (AID 1224890); further: nearly all actives have a fitted effect of over 45% in size
In short: as §1

Measured: Potency

COC(=O)c1c(C(F)F)nc(C(F)(F)F)c(C2=NCCS2)c1CC(C)C
not listed: [10]
inactive: all other assays above

CC1(C)COP(Oc2ccccc2)OC1
inactive: all assays above

CNC(=O)Oc1ccc(N(C)C)c(C)c1
not listed: [10]
inactive: all other assays above

CCOP(=S)(OCC)SCSP(=S)(OCC)OCC
not listed: [7]
inactive: all other assays above

NC(=S)C(N)=S
inactive: all assays above

COC(C)(C)C
not listed: [10]
inactive: all other assays above

CCC(=O)C(CCN(C)C)(c1ccccc1)c1ccccc1
inactive: all assays above

CN1CCN(C(=O)O[C@H]2c3nccnc3C(=O)N2c2ccc(Cl)cn2)CC1
not listed: [10]
inactive: all other assays above

CN(N=O)C(N)=O
not listed: [10]
inactive: all other assays above

COC(=O)COc1ccc(Cl)cc1Cl
inactive: all assays above

CCCCCCI
not listed: [7]
inactive: all other assays above

O=[N+]([O-])c1ccc2c3c(cccc13)CC2
not listed: [10]
inactive: all other assays above

CCN(CC)c1nc(C)cc(OP(=S)(OC)OC)n1
not listed: [10]
inactive: all other assays above

N#Cc1ccncc1
inactive: all assays above

CCCCOC(=O)c1ccccc1C(=O)O
not listed: [10]
inactive: all other assays above

COc1cc2c(cc1OC)[C@@]13CCN4CC5=CCO[C@H]6CC(=O)N2[C@H]1[C@H]6[C@H]5C[C@H]43
not listed: [10]
inactive: all other assays above

Nc1ccccc1Cl
not listed: [10]
inactive: all other assays above
